{"source": "PubChem BioAssay (EPA / NIEHS)", "key": {"[1]": {"target": "Estrogen receptor (Homo sapiens) (UniProt P03372)", "sequence (P03372 whole entry, looked up, the tested form may be a part)": "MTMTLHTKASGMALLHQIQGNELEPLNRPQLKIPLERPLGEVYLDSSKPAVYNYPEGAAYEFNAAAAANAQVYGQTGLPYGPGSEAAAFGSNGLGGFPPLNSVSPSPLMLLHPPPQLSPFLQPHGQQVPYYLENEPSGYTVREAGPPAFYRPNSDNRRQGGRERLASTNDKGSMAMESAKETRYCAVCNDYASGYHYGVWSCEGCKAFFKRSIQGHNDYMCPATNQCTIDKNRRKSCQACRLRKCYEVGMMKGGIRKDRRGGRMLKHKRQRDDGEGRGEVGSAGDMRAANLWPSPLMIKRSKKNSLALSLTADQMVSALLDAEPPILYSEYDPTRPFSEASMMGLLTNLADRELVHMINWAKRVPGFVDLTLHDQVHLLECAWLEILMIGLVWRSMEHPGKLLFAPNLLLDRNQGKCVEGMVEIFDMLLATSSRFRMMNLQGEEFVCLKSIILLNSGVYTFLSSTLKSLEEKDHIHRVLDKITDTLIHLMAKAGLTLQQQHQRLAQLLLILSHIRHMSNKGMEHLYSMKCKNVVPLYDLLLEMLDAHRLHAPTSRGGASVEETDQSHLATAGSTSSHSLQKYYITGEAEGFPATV", "experiment": "OT_ER_ERaERa_0480: Odyssey Thera (OT) 8-hour HEK293T Protein-Complementation Assay for Estrogen Receptor-alpha/-alpha Homodimer (AID 2283351);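 also: rise in fluorescence from reassembled reporter fragments on ERα LBD homodimer in nucleus or whole cell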", "outline": "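The readout is complementation of fragments fused to the human ER alpha ligand-binding domain (aa 310-547), stably expressed in HEK293T cells. After 8 h of exposure, the increase in nuclear/cytoplasmic fluorescence was measured by laser scanning cytometry and fitted relative to DMSO.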"}, "[2]": {"target": "Estrogen receptor (Homo sapiens) + Estrogen receptor beta (Homo sapiens) (UniProt P03372+Q92731)", "sequence (P03372 whole entry, looked up, the tested form may be a part)": "as above", "sequence (Q92731 whole entry, looked up, the tested form may be a part)": "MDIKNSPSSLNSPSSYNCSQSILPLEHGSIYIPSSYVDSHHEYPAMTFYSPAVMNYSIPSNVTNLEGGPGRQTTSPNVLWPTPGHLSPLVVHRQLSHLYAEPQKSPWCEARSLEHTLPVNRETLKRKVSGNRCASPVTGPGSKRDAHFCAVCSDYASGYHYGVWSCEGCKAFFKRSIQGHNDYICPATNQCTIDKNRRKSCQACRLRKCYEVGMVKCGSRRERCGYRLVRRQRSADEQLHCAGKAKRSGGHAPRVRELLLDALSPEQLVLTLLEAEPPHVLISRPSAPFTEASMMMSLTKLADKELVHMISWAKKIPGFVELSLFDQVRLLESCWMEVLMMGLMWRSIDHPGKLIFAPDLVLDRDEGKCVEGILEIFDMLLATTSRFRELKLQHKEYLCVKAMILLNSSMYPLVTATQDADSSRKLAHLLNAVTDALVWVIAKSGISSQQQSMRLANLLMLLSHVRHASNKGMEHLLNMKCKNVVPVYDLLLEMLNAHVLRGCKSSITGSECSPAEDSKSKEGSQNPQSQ", "experiment": "OT_ER_ERaERb_0480: Odyssey Thera (OT) 8-hour HEK293T Protein-Complementation Assay for Estrogen Receptor-alpha/-beta Heterodimer (AID 2283352)", "outline": "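Fluorescence increase from reconstituted reporter fragments, quantified by laser scanning cytometer, reflects ER-alpha/ER-beta heterodimer formation in human HEK293T cells. Exposure 8 h; positive-direction fitting against DMSO vehicle.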"}, "[3]": {"target": "Estrogen receptor (Homo sapiens) (UniProt P03372)", "experiment": "OT_ER_ERaERa_1440: Odyssey Thera (OT) 24-hour HEK293T Protein-Complementation Assay for Estrogen Receptor-alpha/-alpha Homodimer (AID 2283349);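 also: hits raise fluorescence above DMSO for agonists and antagonists alike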", "outline": "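HEK293T cells stably expressing the human ER alpha ligand-binding domain (aa 310-547) as a homodimer PCA were dosed for 24 hours. Fluorescence intensity was read by laser scanning cytometry, and gain of signal was fitted relative to DMSO vehicle.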"}, "[4]": {"target": "Androgen Receptor/SRC-1 Co-activator, AR (gene 367) (UniProt P10275)", "sequence (P10275 whole entry, looked up, the tested form may be a part)": "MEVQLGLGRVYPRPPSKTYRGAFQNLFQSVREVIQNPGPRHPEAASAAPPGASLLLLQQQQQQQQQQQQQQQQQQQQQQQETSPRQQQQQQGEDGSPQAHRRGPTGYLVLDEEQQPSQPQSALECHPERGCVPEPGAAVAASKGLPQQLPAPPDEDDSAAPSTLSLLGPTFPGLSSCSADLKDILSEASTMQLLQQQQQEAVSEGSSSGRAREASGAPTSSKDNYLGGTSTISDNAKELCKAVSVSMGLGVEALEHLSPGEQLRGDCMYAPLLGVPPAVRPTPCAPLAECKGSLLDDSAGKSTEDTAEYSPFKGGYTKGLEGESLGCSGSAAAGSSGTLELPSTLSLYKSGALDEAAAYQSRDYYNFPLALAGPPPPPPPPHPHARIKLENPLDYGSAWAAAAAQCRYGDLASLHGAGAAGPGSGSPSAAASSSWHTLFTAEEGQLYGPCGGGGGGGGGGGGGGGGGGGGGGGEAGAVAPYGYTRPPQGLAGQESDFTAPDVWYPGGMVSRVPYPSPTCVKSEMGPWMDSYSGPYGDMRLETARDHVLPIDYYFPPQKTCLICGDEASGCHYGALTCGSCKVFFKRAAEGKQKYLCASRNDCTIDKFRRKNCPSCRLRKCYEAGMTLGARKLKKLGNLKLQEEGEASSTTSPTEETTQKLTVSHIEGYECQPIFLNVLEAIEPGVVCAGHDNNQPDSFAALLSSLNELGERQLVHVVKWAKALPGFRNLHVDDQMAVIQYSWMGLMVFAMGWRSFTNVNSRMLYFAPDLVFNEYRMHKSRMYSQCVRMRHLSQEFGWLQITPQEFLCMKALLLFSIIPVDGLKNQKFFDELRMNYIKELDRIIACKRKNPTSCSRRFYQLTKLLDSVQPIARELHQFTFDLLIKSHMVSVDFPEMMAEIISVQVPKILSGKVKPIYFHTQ", "experiment": "OT_AR_ARSRC1_0960: Odyssey Thera (OT) 16-hour HEK293T Protein-Complementation Assay for Androgen Receptor/SRC-1 Co-activator (AID 2283353);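 also: actives raise the signal above DMSO so potency reflects increased AR and SRC-1 complex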", "outline": "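HEK293T cells stably expressing AR and SRC-1 fused to Venus YFP fragments, imaged 16 h after dosing. Nuclear/cytoplasmic fluorescence ratio at 488 nm from at least 400 cells per image; gain of signal relative to DMSO.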"}}, "note": "Results filed as inconclusive are left out. Calls of active or inactive are those of the source. The calls were made as follows: active = hit-call score of the fitted dose curve at least 0.9, where 1 is the maximum; inconclusive = response in the unintended direction; inactive = score below 0.9."}
{"molecule": "CNC(=C[N+](=O)[O-])NCCSCc1ccc(CN(C)C)o1", "values": [{"measurement": "outcome", "setting": "[1]", "value": "inactive"}]}
{"molecule": "CCCCCC1CCC(=O)O1", "note": "(centres undefined)", "values": [{"measurement": "outcome", "setting": "[1]", "value": "inactive"}, {"measurement": "outcome", "setting": "[2]", "value": "inactive"}]}
{"molecule": "CC(C)C(=O)c1ccccc1", "values": [{"measurement": "outcome", "setting": "[1]", "value": "inactive"}]}
{"molecule": "CCCCCCCCOS(=O)(=O)O", "values": [{"measurement": "outcome", "setting": "[1]", "value": "inactive"}]}
{"molecule": "CC1COC(=O)O1", "note": "(centres undefined)", "values": [{"measurement": "outcome", "setting": "[3]", "value": "inactive"}, {"measurement": "outcome", "setting": "[2]", "value": "inactive"}, {"measurement": "outcome", "setting": "[4]", "value": "inactive"}]}
{"molecule": "CCC(C)(CCCC(C)C)OC(C)=O", "note": "(centres undefined)", "values": [{"measurement": "outcome", "setting": "[1]", "value": "inactive"}, {"measurement": "outcome", "setting": "[2]", "value": "inactive"}]}
{"molecule": "c1ccc2scnc2c1", "values": [{"measurement": "outcome", "setting": "[2]", "value": "inactive"}]}
{"molecule": "CCCCCCCCCCCCS", "values": [{"measurement": "outcome", "setting": "[3]", "value": "inactive"}, {"measurement": "outcome", "setting": "[1]", "value": "inactive"}]}
{"molecule": "COc1ccc2[nH]cc(CCNC(C)=O)c2c1", "values": [{"measurement": "outcome", "setting": "[3]", "value": "inactive"}, {"measurement": "outcome", "setting": "[1]", "value": "inactive"}, {"measurement": "outcome", "setting": "[2]", "value": "inactive"}]}
{"molecule": "COc1cc(OC)c2ccc(=O)oc2c1", "values": [{"measurement": "outcome", "setting": "[4]", "value": "inactive"}]}
{"molecule": "CCC(C)(C)C1CCC(OC)CC1", "note": "(centres undefined)", "values": [{"measurement": "outcome", "setting": "[1]", "value": "inactive"}, {"measurement": "outcome", "setting": "[2]", "value": "inactive"}]}
{"molecule": "CC(=O)Nc1cc(S(=O)(=O)O)cc2cc(S(=O)(=O)O)c(N=Nc3ccccc3)c(O)c12", "values": [{"measurement": "outcome", "setting": "[1]", "value": "inactive"}]}
{"molecule": "O=Cc1ccccc1O", "values": [{"measurement": "outcome", "setting": "[1]", "value": "inactive"}]}
{"molecule": "CC(=O)C1=C(C)[C@@H]2C[C@@]3(C1)[C@H](C)CC[C@H]3C2(C)C", "values": [{"measurement": "AC50", "setting": "[2]", "value": "12.4 µM (active)"}]}
{"molecule": "CCCO[Si](OCCC)(OCCC)OCCC", "values": [{"measurement": "outcome", "setting": "[3]", "value": "inactive"}, {"measurement": "AC50", "setting": "[2]", "value": "38.3 µM (active)"}]}
{"molecule": "CCCCOCCOCCOCCO", "values": [{"measurement": "outcome", "setting": "[3]", "value": "inactive"}, {"measurement": "outcome", "setting": "[1]", "value": "inactive"}]}
{"molecule": "[Na+]", "values": [{"measurement": "outcome", "setting": "[3]", "value": "inactive"}, {"measurement": "outcome", "setting": "[1]", "value": "inactive"}]}
{"molecule": "CC(CCO)CC(C)(C)C", "note": "(centres undefined)", "values": [{"measurement": "outcome", "setting": "[3]", "value": "inactive"}, {"measurement": "outcome", "setting": "[1]", "value": "inactive"}, {"measurement": "outcome", "setting": "[4]", "value": "inactive"}]}
{"molecule": "COC(=O)c1cccc(C(=O)OC)c1", "values": [{"measurement": "outcome", "setting": "[3]", "value": "inactive"}, {"measurement": "outcome", "setting": "[1]", "value": "inactive"}, {"measurement": "outcome", "setting": "[4]", "value": "inactive"}]}
